The source of these data is PubChem BioAssay (Tox21).

Structures are written as SMILES. Results filed as inconclusive are left out. Where a call stands in place of a potency, no number is given. Calls of active or inactive are those of the source. The call rests on the fitted dose curve; in most records, active means well fitted cell-killing curve with a large enough effect in the repeat runs; inconclusive means weak or mixed curves, or effect the other way; inactive means no such curve, though single readings can be large or run the other way.

The nature of the assay: qHTS assay to identify small molecule antagonists of the peroxisome proliferator-activated receptor gamma (PPARg) signaling pathway - cell viability counter screen (AID 743194). Further: nearly all actives have a fitted effect of over 55% in size. As to conditions: PPARg-bla HEK293H viability, CellTiter-Glo luminescence, 17 h, co-treated with 50 nM rosiglitazone; series mostly up to 62.6 µM; activity change, negative = cytotoxicity: at the top concentration. The gist of the method: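 Cytotoxicity counter screen in PPARg-bla HEK293H cells, same wells as reporter assay. Compounds plus 50 nM rosiglitazone (final) for 17 h at 37 C, then viability read by CellTiter-Glo luminescence.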
In general terms: In qHTS, concentration-response curves come from the screen itself.
As for `O=S1(=O)CCCO1`, the “activity change, negative = cytotoxicity” value is -9.63% [at 81.1 µM] (inactive).
As for `CCOC(=O)C(C)Oc1ccc(Oc2cnc3cc(Cl)ccc3n2)cc1` (centres undefined), the Potency result was “inactive”.
On the same count and under the same terms, to `COC(=O)CC(=O)OC` belongs “inactive”; to `C=C[Si](OCCOC)(OCCOC)OCCOC`, “inactive”.
As to `CN(C)/N=N/c1nc[nH]c1C(N)=O`, the “activity change, negative = cytotoxicity” value is 4.59% (inactive).
Regarding `c1ccc2c(c1)[nH]c1ccccc12`, the Potency entry was “inactive”.
As to `CCCCCCC(C)O` (centres undefined), the Potency entry was “inactive”.
With `CCC/C=C/C=O`, the Potency result was “inactive”.
On to `CCCCCCCCCCCCO`, for which the “activity change, negative = cytotoxicity” value is 3.39% (inactive).
Take `CC(C)[N+](C)(CCOC(=O)C1c2ccccc2Oc2ccccc21)C(C)C`: the Potency entry is “inactive”.
Regarding `C/C=C/C(=O)N(CC)c1ccccc1C`, the Potency result is “inactive”.
Take `COC(=O)c1ccc(C)cc1`: the Potency result is “inactive”.
Still for that read-out and setting: to `CCc1cccc2c3c([nH]c12)C(CC)(CC(=O)O)OCC3` (centres undefined) belongs “inactive”.
As for `CCCCCCCCCCCCCO`, the Potency result is “inactive”.
Consider `CC(C)=CCO`, for which the Potency entry is “inactive”.
For `CC(=O)Oc1c(C)c(C)c2c(c1C)CC[C@@](C)(CCC[C@H](C)CCC[C@H](C)CCCC(C)C)O2`, the Potency result is “inactive”.
Still for that read-out and setting: to `Cc1ccc(C(C)(C)C)cc1` belongs “inactive”.
Same read-out and setting: next, `CCO[Si](CCCNC(N)=O)(OCC)OCC`: “inactive”; `OC[C@H]1O[C@@H]2O[C@H]3[C@H](O)[C@@H](O)[C@@H](O[C@H]4[C@H](O)[C@@H](O)[C@@H](O[C@H]5[C@H](O)[C@@H](O)[C@@H](O[C@H]6[C@H](O)[C@@H](O)[C@@H](O[C@H]7[C@H](O)[C@@H](O)[C@@H](O[C@H]1[C@H](O)[C@H]2O)O[C@@H]7CO)O[C@@H]6CO)O[C@@H]5CO)O[C@@H]4CO)O[C@@H]3CO`: “inactive”.
For `CC1(C)O[C@@H]2C[C@H]3[C@@H]4C[C@H](F)C5=CC(=O)C=C[C@]5(C)[C@@]4(F)[C@@H](O)C[C@]3(C)[C@]2(C(=O)CO)O1`, the Potency result is “inactive”.
Turning to `CCCCCCCC/C=C\CCCCCCCC(=O)O`, the Potency entry was “inactive”.
On the same count and under the same terms, next, `CN(C)C`: “inactive”.
Take `CCC(Cc1c(I)cc(I)c(N)c1I)C(=O)O` (centres undefined): the “activity change, negative = cytotoxicity” value is -24.9% (inactive).
Turning to `Cc1ccc([N+](=O)[O-])c(C)c1`, the “activity change, negative = cytotoxicity” value was 2.59% (inactive).
Turning to `O=C1CCc2ccccc2O1`, the Potency result was “inactive”.
The same measure, in the same setting: to `[Na+]` belongs “inactive”.
For the compound `C1COCCN1`, the Potency result was “inactive”.
For the compound `Nc1cc(Cl)c(N)c(Cl)c1`, the Potency entry was “inactive”.
On to `CC(C)(C)c1cccc(C(C)(C)C)c1O`, for which the Potency result was “inactive”.
On to `C=CCNCC=C`, for which the “activity change, negative = cytotoxicity” value is -13.7% (inactive).
On the same count and under the same terms, next, `FC(F)(F)C(Cl)Br` (centres undefined): -3.92% (inactive).
Regarding `CCCCCC1C(=O)CCC1CC(=O)OC` (centres undefined), the Potency result is “inactive”.
Still for that read-out and setting: to `NCCOCCO` belongs “inactive”; to `CNC[C@H](O)c1ccc(O)c(O)c1`, “inactive”.
As for `NCCS(=O)(=O)O`, the Potency entry is “inactive”.
Same read-out and setting: next, `Cc1ccc(S(=O)(=O)O)cc1C`: “inactive”; `CC1(C)C(C=C(Cl)Cl)C1C(=O)OCc1cccc(Oc2ccccc2)c1` (centres undefined): “inactive”.
Turning to `Cc1ccc(N)c([N+](=O)[O-])c1`, the Potency entry was “inactive”.
In the case of `O=C(O)c1cc(=O)[nH]c(=O)[nH]1`, the “activity change, negative = cytotoxicity” value is 3.69% (inactive).
